These results are taken from PubChem BioAssay (NCATS).

A number with no mark means an inactive call. Inconclusive results are not listed. Activity calls are given as the source filed them. Calls come from the whole dose curve; as a rule, active = well fitted curve in the direction sought with a large enough effect; inconclusive = small, poorly fitted or top-dose-only effect, or another doubt; inactive = no such curve, though single readings can be large; an effect the other way counts as inactive or inconclusive.

Assay [1] has as its target Glutathione peroxidase 1 (Homo sapiens) (UniProt P07203). In words: Primary qHTS Assay for Inhibitors of Recombinant Selenoprotein Glutathione Peroxidase 1 (GPX1) (AID 1845191). For activity, negative = inhibition: % is set by controls: 0 for no effect and ±100 for the full control effect. Note: nearly all actives have a fitted effect of over 65% in size. In outline:
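GPX1 10 nM, GR 100 nM, GSH 1 mM, NADPH 0.5 mM, CHP 0.5 mM (final). 30-min cpd preincubation, RT. Ex340/Em450 read t=0, t=15 min.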

For assay [2], the target named is Phospholipid hydroperoxide glutathione peroxidase GPX4 (Homo sapiens) (UniProt P36969). Kind of assay: Primary qHTS Assay for Inhibitors of Recombinant Selenoprotein Glutathione Peroxidase 4 (GPX4) (AID 1845192). For activity change, negative = inhibition: series mostly up to about 50 µM; % is set by controls: 0 for no effect and ±100 for the full control effect. Note: nearly all actives have a fitted effect of over 65% in size. The procedure, abridged: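 qHTS, GR-coupled: GPX4 200 nM + cpd 30 min RT → GSH 1 mM, NADPH 0.5 mM, GR 100 nM → CHP 0.5 mM start; fluor 340/450 at t0 and t15 min; no-enzyme wells as control.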
Chain of Phospholipid hydroperoxide glutathione peroxidase GPX4 (Homo sapiens) (P36969 whole entry, looked up): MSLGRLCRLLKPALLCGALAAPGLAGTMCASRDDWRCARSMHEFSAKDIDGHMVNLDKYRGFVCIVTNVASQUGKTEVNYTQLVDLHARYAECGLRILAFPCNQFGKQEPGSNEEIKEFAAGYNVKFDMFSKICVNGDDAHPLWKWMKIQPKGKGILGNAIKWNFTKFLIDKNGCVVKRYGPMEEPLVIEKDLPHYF

Assay [3] concerns the target Luciferin 4-monooxygenase (Photinus pyralis) (UniProt P08659). In words: Primary firefly luciferase (FLuc) qHTS assay for identification of artifact compounds. (AID 1845220).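 For activity change, negative = inhibition: series mostly up to about 54 µM; plate controls were DMSO vehicle for no effect and no enzyme for full effect.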 Note: nearly all actives have a fitted effect of over 60% in size. The procedure, abridged: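 Reaction readout was CCD-imaged luminescence, taken 5 min after adding 10 nM purified firefly enzyme to compound-treated wells holding 10 uM luciferin and ATP in pH 7.6 buffer.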

Assay [4] in a line: Primary fluorescence-based thiol-reactive (MSTI) qHTS assay for identification of artifact compounds. (AID 1845221).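 For activity change, negative = thiol reactive: series mostly up to about 54 µM; thiol-reactive compounds lower the probe fluorescence signal.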 Note: nearly all actives have a fitted effect of over 65% in size. Note: potency is the fitted concentration of half-maximal effect. In outline: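 Curve-fitted percent inhibition (4-parameter Hill) derived from fluorescence, Ex 525/Em 598 nm, scaled with Acetyl-MSTI and MSTI; 1 h incubation at room temperature.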
Assay [5] relates to Nanoluciferase (engineered Oplophorus gracilirostris luciferase). Kind of assay: Primary Nanoluciferase (NLuc) qHTS assay for identification of artifact compounds. (AID 1845222).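 Note: NLuc secreted into diluted conditioned medium of S16 cells; series mostly up to about 54 µM.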 The procedure, abridged: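 Concentration-response data were obtained by luminescence after 5 min with Nano-Glo substrate at 1:100. The enzyme was diluted S16 NLuc-expressing cell medium, preincubated with compound for 15 min at RT. Curves were fitted with a 4-parameter Hill model.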

The nature of assay [6]: Primary redox qHTS assay for identification of artifact compounds. (AID 1845223).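 Note: 0% = DMSO and 100% = reference compound.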 The procedure, abridged:
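Redox-cycling detection via DTT (250 uM final) oxidation coupled to Amplex Red (25 uM)/HRP (250 mU/mL) in HBSS. 15 min preincubation plus 30 min after DTT, room temperature. Ex/Em 525/598 nm; 4-parameter Hill fit against DMSO and 10 uM DA3003.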

Chain of Glutathione peroxidase 1 (Homo sapiens) (P07203 whole entry, looked up): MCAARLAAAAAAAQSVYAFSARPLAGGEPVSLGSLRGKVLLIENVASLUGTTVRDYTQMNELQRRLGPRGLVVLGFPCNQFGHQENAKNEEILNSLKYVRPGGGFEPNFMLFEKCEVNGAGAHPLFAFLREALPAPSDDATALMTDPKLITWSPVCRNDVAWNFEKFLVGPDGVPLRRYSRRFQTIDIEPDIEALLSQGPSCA

Regarding `CC1CCC2C(C)(C)C(O)CCC2(C)C12Cc1c(O)cc3c(c1O2)C(N)=NC3` (centres undefined), the Potency entry in assay [1], in assay [2], in assay [3], in assay [4], in assay [5] and in assay [6] was “inactive” in each case.
As for `C=C(C(=O)OC)C1CCC2(C)C(O[C@@H]3O[C@H](CO)[C@@H](O)[C@H](O)[C@H]3O)CC(=O)C(C)C2C1O` (some centres undefined), the Potency entry in assay [1], in assay [2], in assay [3], in assay [5] and in assay [6] was “inactive” each time. Moreover, the Potency in assay [4] was 4.12 µM (active).
Take `C/C=C(\C)C(=O)O[C@@H]1CC2[C@@H](CC=C3C[C@@H](O[C@H]4C[C@H](OC)[C@H](O[C@H]5C[C@H](OC)[C@H](O[C@H]6C[C@H](OC)[C@H](O[C@H]7C[C@@H](OC)[C@H](O[C@@H]8O[C@H](CO)[C@@H](O)[C@H](O)[C@H]8O)[C@@H](C)O7)[C@@H](C)O6)[C@@H](C)O5)[C@@H](C)O4)CC[C@@]32C)[C@@]2(O)CC[C@H](C(C)=O)[C@@]12C` (some centres undefined): the activity, negative = inhibition in assay [1] was -14% [at 9.52 µM]; in assay [5], 4.8% [at 11.6 µM]. Besides, the activity change, negative = inhibition was -7.77% [at 9.73 µM] in assay [2] and 2.2% [at 11.6 µM] in assay [3]. The activity change, negative = thiol reactive in assay [4] is 10.3% [at 11.5 µM]. Further, the redox activity (% of DA3003) in assay [6] is -9.41% [at 11.5 µM].
Consider `COCC(=O)N1CCc2cc(-c3csc(NC(=O)c4cc(OC)cc(OC)c4)n3)ccc21`, for which the Potency entry in assay [1], in assay [2], in assay [3], in assay [4], in assay [5] and in assay [6] was “inactive” in each case.
Turning to `COc1ccccc1-n1c(SCC(=O)Nc2nc3ccc(C)cc3s2)nc2c(c1=O)SCC2`, the Potency result in assay [1], in assay [2], in assay [3], in assay [4], in assay [5] and in assay [6] was “inactive” each time.
For the compound `C[C@@H]1CC[C@]2(C(=O)O)CC[C@]3(C)C(=CCC4[C@]5(C)C(CC[C@]43C)C(C)(C)[C@@H](O)[C@H](O)[C@@H]5O)C2[C@]1(C)O` (some centres undefined), the Potency result in assay [1], in assay [2], in assay [3], in assay [4], in assay [5] and in assay [6] was “inactive” in each case.
Regarding `C[C@@H]1O[C@@H](O[C@H]2[C@H](OC(=O)C34CCC5(C)C(=CCC6C7(C)CC(O)C(O[C@@H]8O[C@H](C(=O)O)[C@@H](O)[C@H](O)[C@H]8O)C(C)(C(=O)O)C7CCC65C)C3CC(C)(C)CC4O)O[C@H](C)[C@@H](O)[C@@H]2O)[C@H](O)[C@@H](O[C@@H]2OC[C@](O)(CO)[C@H]2O[C@@H]2O[C@H](CO)[C@@H](O)[C@H](O)[C@H]2O)[C@H]1O` (some centres undefined), the figures for the activity, negative = inhibition in assay [1] and in assay [5] were -10.2% [at 9.52 µM] and 0% [at 11.6 µM], respectively. For the same compound, the activity change, negative = inhibition in assay [2] was -4.3% [at 9.73 µM]; in assay [3], -0.148% [at 11.6 µM]. Besides, the activity change, negative = thiol reactive in assay [4] is 44.4% [at 11.5 µM]. Also, in assay [6], the redox activity (% of DA3003) is 3.71% [at 11.5 µM].
For `CCC(CC)n1ccc2c(C(=O)NCc3c(C)cc(C)[nH]c3=O)cc(C#N)cc21`, the Potency entry in assay [1], in assay [2], in assay [3], in assay [4], in assay [5] and in assay [6] was “inactive” throughout.
In the case of `CC(C#N)C(C)O[C@@H]1O[C@H](CO)[C@@H](O)[C@H](O)[C@H]1O` (some centres undefined), the Potency result in assay [1], in assay [2], in assay [3], in assay [5] and in assay [6] was “inactive” in each case. For the same compound, in assay [4], the Potency was 26.7 µM (active).
As for `C=CCc1ccc(O[C@@H]2O[C@H](CO[C@@H]3O[C@H](CO)[C@@H](O)[C@H](O)[C@H]3O)[C@@H](O)[C@H](O)[C@H]2O)c(O)c1`, the Potency entry in assay [1], in assay [2], in assay [3], in assay [4], in assay [5] and in assay [6] was “inactive” throughout.
For `O=C(c1ccccn1)c1cnn2c(-c3ccncc3)ccnc12`, the Potency entry in assay [1], in assay [2], in assay [3], in assay [4], in assay [5] and in assay [6] was “inactive” in each case.
As for `COC(=O)C[C@@H]1C(C(=O)O)=CO[C@@H](O[C@@H]2O[C@H](CO)[C@@H](O)[C@H](O)[C@H]2O)/C1=C\COC(=O)/C=C\c1ccccc1`, the Potency entry in assay [1], in assay [2], in assay [3], in assay [4], in assay [5] and in assay [6] was “inactive” in each case.
`CC(/C=C/C1(O)C2(C)COC1(C)CC(=O)C2)O[C@@H]1O[C@H](CO)[C@@H](O)[C@H](O)[C@H]1O` (some centres undefined): the Potency entry in assay [1], in assay [2], in assay [3], in assay [5] and in assay [6] was “inactive” throughout. Besides, the Potency in assay [4] is 10.3 µM (active).
With `CC(O)C(O)/C=C/C=C/C(=O)O[C@@H]1C=C2COC(=O)[C@]2(O)[C@@]2(C)CCCC(C)(C)C12` (some centres undefined), the Potency entry in assay [1], in assay [2], in assay [3], in assay [4], in assay [5] and in assay [6] was “inactive” throughout.
On to `CC[C@H]1OC(=O)[C@H](C)[C@@H](OC2C[C@@](C)(OC)[C@@H](O)[C@H](C)O2)[C@H](C)[C@@H](OC2O[C@H](C)C[C@H](NC)[C@H]2O)[C@](C)(O)C[C@@H](C)CN(C)[C@H](C)[C@@H](O)[C@]1(C)O` (some centres undefined), for which the Potency result in assay [1], in assay [2], in assay [3], in assay [4], in assay [5] and in assay [6] was “inactive” each time.
As to `Cc1ccc(Sc2cncc3sc(C(N)=O)cc23)cc1`, the Potency result in assay [1], in assay [2], in assay [3], in assay [4], in assay [5] and in assay [6] was “inactive” throughout.
In the case of `CC(C)(O)c1ccc2c(c1)C(O)CC1C(C)(C(=O)O)CCCC21C` (centres undefined), the Potency result in assay [1], in assay [2], in assay [3], in assay [4], in assay [5] and in assay [6] was “inactive” in each case.
`COc1cc([C@H]2OC[C@]3(OC(C)=O)[C@@H](c4ccc(O[C@@H]5O[C@H](CO)[C@@H](O)[C@H](O)[C@H]5O)c(OC)c4)OC[C@H]23)ccc1O`: the Potency result in assay [1], in assay [2], in assay [3], in assay [4], in assay [5] and in assay [6] was “inactive” each time.
On to `C[C@H]1CN(C[C@H](Cc2ccccc2)C(=O)NCC(=O)O)CC[C@@]1(C)c1cccc(O)c1`, for which the Potency result in assay [1], in assay [2], in assay [3], in assay [4], in assay [5] and in assay [6] was “inactive” in each case.
